# Screens from PubChem.
# mHTT CaM bind: disrupts binding of mutant huntingtin to calmodulin. P42858. AlphaScreen His-mHTT/GST-CaM binding, luminescence. inhibition, % at 15 µM. 190,000 compounds, 3.6% hits. AID 1671202
# Pf apPOL block: Pf-apPOL DNA polymerase inhibition. Recombinant Pf-apPOL, molecular beacon fluorescence, 1.5 h. inhibition, % at 10 µM. 210,000 compounds, 0.25% hits. AID 1794808
# Hits are given with their value; n = inactive; x = not tested or not shown. This is a sample that favours compounds with a hit; in the whole collection about 3.5% have one here. No stated cut-off is given here; in the data, active means inhibition above about 50%; inactive means the rest.
SMILES,mHTT CaM bind,Pf apPOL block
CN1CCc2cc(C=O)ccc21,n,x
CS(=O)(=O)N1CCC(C(=O)N2CCN(CCn3cccn3)CC2)CC1,n,n
COCCC(=O)N1CCCn2nc(-c3ccncc3)cc2C1,n,n
CCc1ccc(-n2[nH]c3c(cnc4ccc(C(=O)N5CCC(C)CC5)cc43)c2=O)cc1,n,n
Oc1cc2ccccc2cc1-c1nnc(CCl)o1,n,x
COc1ccccc1-c1nc(C2CCN(C(=O)Cc3c[nH]c4ccccc34)CC2)no1,76.3,n
CCOc1ccc(S(=O)(=O)NCCC2CCN(C(=O)c3ccc(C)cc3)CC2)cc1,61.6,n
COc1ccccc1NC(=O)c1cc2c(n1C)CCN(Cc1ccc(F)cc1)C2,63,n
CCCCSc1nnc2c(n1)OC(c1cc3c(cc1[N+](=O)[O-])OCO3)Nc1ccccc1-2 (centres undefined),77.2,n
Cc1ccc(C)c(C(=O)N2CCC3(CC2)NC(=O)N(Cc2ccccc2Cl)C3=O)c1,n,n
O=C(Cc1cccc(F)c1)N1CCC2(C1)C(=O)Nc1ccccc12 (centres undefined),n,n
COCCCNC(=O)C1CCN(c2nc3ccc(-c4ccccc4)nc3s2)CC1,n,n
CCCC(=O)NC(c1cccs1)c1ccc2cccnc2c1O (centres undefined),100.0,n
O=C(Sc1n[nH]c(=O)[nH]c1=O)c1ccc(Cl)cc1,n,n
O=[N+]([O-])c1cc([N+](=O)[O-])c2cccnc2c1Nc1ccccc1,n,n
CCCOc1ccc(/C=C2/C(=O)ON=C2C)cc1Cl,58,n
COc1ccc(C2CC(c3ccc(C)cc3C)=NN2C(=O)CN2CCOCC2)cc1 (centres undefined),63,n
COc1cc2c(cc1OC)CN(Cc1ccc(OCc3ccccc3)c(OC)c1)CC2,100,n
Cn1c(NC(=O)c2ccc(F)cc2)nc2ccccc21,n,n
O=C(NCc1ccccn1)c1nc(-c2ccc(Cl)cc2)n2c1CCCCC2,54.5,n
O=C(CC(=O)c1ccccn1)c1ccccn1,x,n
O=C(N1CCC(c2nnc(-c3ccc(F)cc3)o2)CC1)C1(c2cccs2)CCCC1,n,n
COc1cccc(OC)c1OCC(O)CN1CCN(c2ccccc2F)CC1 (centres undefined),n,n
CCOc1ccccc1C1CC(c2ccc(I)cc2)Nc2ncnn21 (centres undefined),54,n
CCCCCCN1C[C@@H](O)[C@H](n2cc(C3CC3)nn2)C[C@@H]1c1ccccc1,n,n
SMILES,mHTT CaM bind,Pf apPOL block
Cc1ccccc1Nc1nccc(C2CCCN(C(=O)c3ccoc3)C2)n1 (centres undefined),n,n
COc1cc(C(Nc2cc(C)ccn2)c2ccc3ccc(C)nc3c2O)cc(OC)c1OC (centres undefined),89,n
COc1cc2c(cc1OC)C(C(=O)NCCc1cccc(C)c1)C1c3ccccc3CCN1C2=O (centres undefined),89.0,n
CN(C)C(=O)NC(Nc1cccc([N+](=O)[O-])c1)C(Cl)(Cl)Cl (centres undefined),n,n
Cc1ccc(-c2c(C#N)c(N)n3c(nc4ccccc43)c2C#N)cc1,n,n
COc1ccc(C=C2Oc3c(ccc(O)c3CN3CCCCCC3)C2=O)c(OC)c1OC,n,n
NCCCCCCNc1nc2c(=O)[nH]cnc2n1C1OC(CO)C(O)C1O (centres undefined),n,x
CCn1cc2c3c(cccc31)CN(C(=O)Nc1ccccc1OC)CC2,n,n
Cc1ccccc1OCCn1cc(C=C2C(=O)NC(=O)NC2=O)c2ccccc21,51,n
COc1cc(C2C(C#N)=C(N)Oc3c2[nH]c(=O)[nH]c3=O)cc(OC)c1OC (centres undefined),n,97
CCCN=Cc1c(CCC)[nH]n(-c2nc3ccccc3s2)c1=O,n,n
COc1cc(C(=O)N2CCC(c3noc(-c4ccc(C)cc4)n3)CC2)cc(OC)c1OC,n,n
CCCS(=O)(=O)NCCC1CCN(C(=O)c2ccc(F)cc2)CC1,n,n
COCCn1cc2c3c(cccc31)CN(C(=O)c1ccccc1Cl)CC2,n,n
O=C(CSc1cn(Cc2ccc(F)cc2)c2ccccc12)N1CCCC1,n,n
C=C(S(=O)(=O)c1ccc(C)cc1)S(=O)(=O)c1ccc(C)cc1,n,n
O=C(Nc1nc(-c2ccco2)cs1)c1ccc(-n2cccn2)nn1,56,n
CC1CCc2onc(C(=O)N3CCN(c4ccccc4F)CC3)c2C1 (centres undefined),n,n
COc1cc(/C=C2\C(=O)Nc3ccc(F)cc32)cc(OC)c1OC,n,n
Cc1ccc(-c2ccc([C@H]3[C@@H]4C=CCC[C@@]4(C)C(=O)N3Cc3ccccc3)c(F)c2)cc1,n,n
COCCCNC(=O)C1CCN(c2ncccc2S(=O)(=O)N2CCOCC2)CC1,n,n
CC1=NN(c2cc(Cl)c(S(=O)(=O)O)cc2Cl)C(=O)C1,n,n
Oc1c(CN2CCCCC2)cc(CN2CCCCC2)nc1-c1ccccc1,n,n
O=C(Nc1c(C(=O)O)oc2ccc(Cl)cc12)c1ccc(C(F)(F)F)cc1,n,85
COc1ccccc1NC(=O)CN(c1ccccc1C)S(=O)(=O)c1ccc(C)cc1,n,n
SMILES,mHTT CaM bind,Pf apPOL block
c1ccc(CN2CCN(Cc3ccccn3)CC2)nc1,n,n
CCn1cc(-c2nc(C)c(C(=O)N3CCOCC3)s2)c2cccnc21,n,n
CCOc1ccc(CCNC(=O)Cn2nnc(-c3ccc(F)cc3)n2)cc1OCC,n,n
O=C(Nc1nnc(-c2ccno2)o1)c1cccs1,81.5,n
Cc1cc(C)c(NC(=O)OCc2cccc3cccnc23)c(C)c1,100,n
COc1cc(Br)c(/C=C/c2ccc3cccc(O)c3n2)cc1OC,n,n
Cn1c(C(=O)NCc2ccco2)cc2c1CCN(Cc1ccccc1)C2,n,n
COc1ccc(C)cc1NC(=O)c1c(I)cnn1C,n,n
COc1ccc(C(=O)O/N=C(\N)Cc2ccc([N+](=O)[O-])cc2)cc1OC,n,n
Cn1c(C(=O)NCCN2CCCCC2)cc2c1CCN(Cc1ccc(F)cc1)C2,n,n
O=C(CSc1nnc(-c2ccco2)c(-c2ccco2)n1)Nc1nccs1,70,n
COc1ccc(-c2cc(C(F)(F)F)n3nc(C(=O)O)c(Br)c3n2)cc1,65.0,n
Cc1ccccc1S(=O)(=O)N1CCC(n2cnc3ccc(F)cc3c2=O)CC1,n,n
O=C(Nc1ccccc1F)N1CCC2(CC1)Nc1cc(F)ccc1-n1cccc12,n,n
NS(=O)(=O)c1ccc(CNC(=O)c2coc(NC(=O)c3cnccn3)n2)cc1,n,n
O=c1[nH]c2ccccc2n1CCCSc1nccc2ccccc12,100,n
Clc1ccccc1-c1nnc(Cc2cc(Br)sc2Br)o1,x,n
CCOc1cc(/C=C2\C(=O)ON=C2C)cc(Br)c1OCc1ccc(C)cc1,89,n
C=CCn1c(=N)n(CC(=O)c2ccc(-c3ccccc3)cc2)c2ccccc21,52,n
